About 79,000 compounds went through this panel and 15% of them were active in at least one assay; those are over-represented in the sample as a whole. Values without a mark were called inactive. Cut-off read from the data, not from the text of the source: active = growth inhibition above about 70%; inactive = the rest.

The nature of the assay: NCI Yeast Anticancer Drug Screen. Data for the mec2-1 strain (AID 157). As to conditions: S. cerevisiae mec2-1 strain, at 50.0 µM, hits give high values. As for the experimental part:
Growth inhibition of yeast strains with defined genetic alterations is measured as a screen for potential anti-cancer activity. Selected strains with alterations in DNA damage repair or cell cycle control were exposed to compounds and growth inhibition was measured relative to vehicle treated controls. The strain used in this assay is mec2-1
As for `Cc1cc(O)ccc1O`, the growth inhibition was 25.1%. Consider `c1ccc2c(N3CCCCC3)ncnc2c1`, for which the growth inhibition is -1%. For the compound `CN(C)Cc1cc(C(C)(C)CC(C)(C)C)ccc1O`, the growth inhibition is -3.2%.

For the compound `CCOC(=O)c1ccc(Nc2sc(C(=O)c3cccc([N+](=O)[O-])c3)c(N)c2C#N)cc1`, the growth inhibition is -9.95%. For `Nc1ccc(N=Nc2ccc(S(=O)(=O)O)cc2)c2ccccc12`, the growth inhibition is 3.15%. For `CNc1nc(NC)c2cn[nH]c2n1`, the growth inhibition is 2.3%. The same measure for `Cc1ccc(/C=C2\SC(=S)N(c3ccc(F)cc3)C2=O)o1`: 10.9%. Next, `Cc1cc(C(O)(c2ccc(Nc3ccccc3)cc2)c2ccc(Nc3ccc(S(=O)(=O)O)cc3)cc2)ccc1N` (stereo not given): -46%; `Nc1ccccc1SC(CC(=O)c1ccccc1)c1c(Cl)cccc1Cl` (stereo not given): -9.65%; `O=C(O)/C=C/C(=O)NCc1ccccc1`: 42.6%. Next, `OCc1cccc2ccccc12`: 25.9%; `COc1cc(CN)ccc1O`: -6.25%; `CC(=O)N(C)c1ccc([N+](=O)[O-])cc1`: -5.6%.

Regarding `C[N+](C)(C)C(=O)c1ccccc1`, the growth inhibition was 21.4%. The same measure for `Cc1cc(N)c(S(=O)(=O)O)c(N)c1`: 5.65%; for `CC1=NN(c2ccccc2)C(=O)/C1=C\N1CC(=O)NC1=S`: -46%. Regarding `NC(=O)N/N=C\c1ccco1`, the growth inhibition is -9.8%. The same measure for `O=C1OC[C@H]2[C@H](c3ccc(O)c(O)c3)c3cc(O)c(O)cc3C[C@H]12`: -2.45%; for `CCOC(=O)c1cc(/C=C/c2cccc(Cl)c2)on1`: 27.6%. `COc1ncnc2c1cnn2C`: the growth inhibition is 3.6%.

Regarding `O=P(O)(O)OCC(O)CO` (stereo not given), the growth inhibition is -7.3%. `COc1ccccc1N1CCN(C(=S)Nc2ccccc2)CC1`: the growth inhibition is -13.8%. The same measure for `COc1ccc(OC)c(/C=C2\CCc3ccccc3C2=O)c1`: -30.1%. The same measure for `CC1(C(N)=O)CCC(C(=O)O)C1(C)C` (stereo not given): -3.45%; for `NCCCN`: -7.05%. Next, `O=C(Cc1nc2ccc([N+](=O)[O-])cc2nc1CC(=O)c1ccccc1)c1ccccc1`: 9.35%; `CN1C(=O)CN2CCc3ccccc3C2c2cc(Cl)ccc21` (stereo not given): 26.4%. On to `C/C(=N\O)C1(O)CCCCC1`, for which the growth inhibition was 3.55%. Next, `CC(=O)OC1CC2C(C)(C)OC3CC(=O)OCC32C2CCC3(C)C(=CCC3c3ccoc3)C12C` (stereo not given): -5.7%; `CC1(C)S(=O)(=O)OCCOS1(=O)=O`: 16.6%. Next, `CC(=O)Cc1ccc(-c2ccccc2)cc1`: 14.8%. For `CC(C)C1CCCCC1O` (stereo not given), the growth inhibition was -9.1%.

For `C1CNC(C2=NCCN2)=N1`, the growth inhibition is -8.2%.

For `N#C/C(=C\c1cc(O)c(O)c(O)c1)C(N)=O`, the growth inhibition is -14.8%.

On to `CCC/C=C(\C)C(C)(C#N)C(=O)OCC` (stereo not given), for which the growth inhibition was -8.45%. In the case of `O=C(Nc1cccc(NC(=O)Nc2cc(C(F)(F)F)ccc2Cl)c1)Nc1cc(C(F)(F)F)ccc1Cl`, the growth inhibition was -15.8%. Regarding `CSc1[nH]c(=O)ncc1F`, the growth inhibition was 4.1%. Take `Nc1ccc(NC(=O)c2cccc(N)c2)cc1`: the growth inhibition is 3.5%. Take `C=CCCCCCCCCCOC(C)=O`: the growth inhibition is -41.1%. Next, `Cc1ccc(N)cc1[N+](=O)[O-]`: 2%.

Values taken from PubChem BioAssay (NCI).
